Drawing on PubChem BioAssay (NCATS), this text covers Potency for 4 compounds.

Records with an inconclusive call do not appear. Entries that show only a call come without a potency. The source made the active and inactive calls. Calls come from the whole dose curve; as a rule, active = well fitted inhibition curve with a large enough effect; inconclusive = small, poorly fitted or top-dose-only effect; inactive = flat fitted curve, though single readings scatter.

The target of the assay is Ubiquitin carboxyl-terminal hydrolase 1 (Homo sapiens) (UniProt O94782). Kind of assay: Inhibitors of USP1/UAF1: Pilot qHTS (AID 504865).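 Note: rhodamine fluorescence freed from ubiquitin-rhodamine substrate followed over time; top concentration of the series differs between compounds; nearly all actives have a fitted effect of over 35% in size.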 Conditions: purified USP1/UAF1, Ub-rhodamine cleavage fluorescence; series mostly up to 114 µM. The gist of the method: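 Deubiquitinase activity followed as kinetic rhodamine fluorescence release from 150 nM Ub-Rho. 1 nM USP1/UAF1 with compound, after 15 min room-temperature preincubation, in HEPES pH 7.8 buffer containing TCEP, EDTA, BSA and Tween-20.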
Ubiquitin carboxyl-terminal hydrolase 1 (Homo sapiens), sequence (O94782 whole entry, looked up): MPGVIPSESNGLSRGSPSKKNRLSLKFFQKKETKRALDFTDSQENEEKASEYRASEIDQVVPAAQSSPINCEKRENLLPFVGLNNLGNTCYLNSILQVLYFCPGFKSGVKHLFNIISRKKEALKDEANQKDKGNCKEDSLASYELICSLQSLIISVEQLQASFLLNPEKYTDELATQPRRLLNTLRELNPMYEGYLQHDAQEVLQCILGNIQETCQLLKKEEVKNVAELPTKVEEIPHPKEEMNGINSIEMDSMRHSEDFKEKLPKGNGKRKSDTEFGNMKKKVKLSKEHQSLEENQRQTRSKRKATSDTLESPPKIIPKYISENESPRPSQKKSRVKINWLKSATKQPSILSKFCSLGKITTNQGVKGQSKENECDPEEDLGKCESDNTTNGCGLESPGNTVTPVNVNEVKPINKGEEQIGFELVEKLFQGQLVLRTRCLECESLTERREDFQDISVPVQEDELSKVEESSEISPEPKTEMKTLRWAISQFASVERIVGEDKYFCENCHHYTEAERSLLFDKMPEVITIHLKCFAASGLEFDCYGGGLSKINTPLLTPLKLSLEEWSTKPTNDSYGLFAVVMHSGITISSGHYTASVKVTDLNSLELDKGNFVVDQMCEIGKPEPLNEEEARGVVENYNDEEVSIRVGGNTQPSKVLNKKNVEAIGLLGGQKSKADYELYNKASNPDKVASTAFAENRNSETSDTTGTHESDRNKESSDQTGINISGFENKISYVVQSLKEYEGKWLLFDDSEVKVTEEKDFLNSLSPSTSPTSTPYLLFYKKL
A general note: qHTS replaces the single test concentration by a dilution series.
In the case of `CC(=O)O[C@@]1(C(C)=O)CCC2C3C=C(Cl)C4=CC(=O)C5CC5[C@@]4(C)C3CC[C@]21C` (some centres undefined), the Potency entry was “inactive”. Then `CC1CC[C@@]2(OC1)OC1CC3C4CC[C@H]5CC(O)CC[C@@]5(C)C4CC[C@]3(C)C1C2C` (some centres undefined), with “inactive”. With `COc1ccc(-c2coc3c(OC)c(OC)cc(OC)c3c2=O)cc1`, the Potency entry was “inactive”.

Take `O=c1[nH]cnc2c1nc(Cl)n2C1OC(CO)C(O)C1O` (centres undefined): the Potency result is “inactive”.
